Measurements as given in PubChem BioAssay (NCI).
About 79,000 compounds went through this panel and 15% of them were active in at least one assay; those are over-represented in the sample as a whole. Unmarked numbers belong to inactive results. Active and inactive are the calls of the source. Cut-off read from the data, not from the text of the source: active = growth inhibition above about 70%; inactive = the rest.

What was measured:
[1] = NCI Yeast Anticancer Drug Screen. Data for the rad52 strain (AID 147);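 note: 0% = growth of vehicle-treated control cultures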; conditions: S. cerevisiae rad52 mutant growth inhibition, active compounds read high
In short: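 Here a repair-compromised yeast strain receives each compound; its growth is then quantified and normalised to vehicle-only controls.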

[2] = NCI Yeast Anticancer Drug Screen. Data for the wt1 strain (AID 149);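 note: 0% = growth of vehicle-treated wt1 cultures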; conditions: S. cerevisiae wt1 strain (SPY 50644) growth inhibition, active compounds read high
In short: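 Measured: growth of wt1 yeast under compound versus vehicle treatment, reported as inhibition.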

[3] = NCI Yeast Anticancer Drug Screen. Data for the rad50EPP+ strain (AID 151);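 note: 0% = growth of vehicle-treated control cultures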; conditions: S. cerevisiae rad50 mutant strain, active compounds read high
In short: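 Read-out is yeast growth inhibition relative to vehicle; cells used were the rad50EPP+ strain.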

[4] = NCI Yeast Anticancer Drug Screen. Data for the mgt1 strain (AID 153); conditions: S. cerevisiae mgt1 mutant growth inhibition, active compounds read high
In short: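 Measured: inhibition of mgt1 yeast growth by compound, normalized to vehicle-treated cultures.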

[5] = NCI Yeast Anticancer Drug Screen. Data for the rad50 strain (AID 155);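 note: 0% = growth of vehicle-only cultures of the same strain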; conditions: S. cerevisiae rad50 strain growth inhibition, active compounds read high
In short: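 Growth of the mutant yeast was measured after compound exposure and referenced to vehicle-treated cultures.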

[6] = NCI Yeast Anticancer Drug Screen. Data for the mec2-1 strain (AID 157); conditions: S. cerevisiae mec2-1 strain, active compounds read high
In short: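 Using mec2-1 yeast: add compound, measure growth, express inhibition versus vehicle-treated cultures.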

[7] = NCI Yeast Anticancer Drug Screen. Data for the rad14 strain (AID 159);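 note: 0% = growth of vehicle-treated control cultures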; conditions: S. cerevisiae rad14 strain growth inhibition, active compounds read high
In short: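 Here, inhibition of yeast growth was measured after compound exposure, using a strain with a genetic defect in DNA damage repair and vehicle-treated cultures as the reference.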

[8] = NCI Yeast Anticancer Drug Screen. Data for the sgs1 mgt1 strain (AID 161);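 note: 0% = growth of cultures given vehicle only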; conditions: S. cerevisiae sgs1 mgt1 strain, active compounds read high
In short: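 Yeast cells carrying a defined DNA-repair defect were exposed to test compounds. Growth inhibition was measured relative to vehicle-treated controls.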

[9] = NCI Yeast Anticancer Drug Screen. Data for the CLN2oe strain (AID 163);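 note: 0% = growth of vehicle-only control cultures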; conditions: S. cerevisiae CLN2oe strain, active compounds read high
In short: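 Whole-cell yeast growth assay. A strain engineered for altered cell-cycle control received compound, and inhibition relative to vehicle-treated cultures was recorded.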

[10] = NCI Yeast Anticancer Drug Screen. Data for the cln2 rad14 strain (AID 165);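 note: 0% = growth equal to vehicle treated cultures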; conditions: S. cerevisiae cln2 rad14 strain, active compounds read high
In short: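 Yeast strain cln2 rad14, bearing defects in cell cycle control and DNA repair, serves as the test system; values reflect growth inhibition compared with vehicle.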

[11] = NCI Yeast Anticancer Drug Screen. Data for the bub3 strain (AID 167); conditions: S. cerevisiae bub3 mutant strain, active compounds read high
In short: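 Whole-cell yeast assay. The mutant strain was incubated with compounds, and growth inhibition was determined by comparison with vehicle-treated cells.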

[12] = NCI Yeast Anticancer Drug Screen. Data for the wt2 strain (AID 169);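 note: 0% = growth of vehicle-treated yeast cultures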; conditions: S. cerevisiae wt2 strain growth inhibition, active compounds read high
In short: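 Treated yeast vs. vehicle-treated yeast: growth inhibition determined.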

[13] = NCI Yeast Anticancer Drug Screen. Data for the mlh1 strain (AID 171);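 note: 0% = growth of vehicle-treated control cultures of the same strain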; conditions: S. cerevisiae mlh1 strain growth inhibition, active compounds read high
In short: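 A yeast strain with a defined genetic lesion serves as the test organism. Cultures receive compound or vehicle, and growth is measured.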

[14] = NCI Yeast Anticancer Drug Screen. Data for the sgs1 strain (AID 173);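 note: 0% = growth of vehicle-only control cultures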; conditions: S. cerevisiae sgs1 mutant, active compounds read high
In short: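 A genetically defined yeast mutant is incubated with the test compound, and its growth is compared to that of the same strain given vehicle.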

[15] = NCI Yeast Anticancer Drug Screen. Data for the mlh1 rad18 strain (AID 175); conditions: S. cerevisiae mlh1 rad18 strain growth inhibition, active compounds read high
In short: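 Steps: expose repair-defective yeast to compound; measure growth; express inhibition against vehicle-treated controls.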

[16] = NCI Yeast Anticancer Drug Screen. Data for the rad18 strain (AID 177); conditions: S. cerevisiae rad18 mutant growth inhibition, active compounds read high
In short: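 Measured value is growth inhibition of a yeast strain bearing a DNA repair alteration, referenced to vehicle-treated cells.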

[17] = at 5.0 µM (retest, dose inferred, filed as 0.5)
[18] = at 50.0 µM (retest, dose inferred, filed as 5.0)

## CCOC(=O)C(Br)C(Br)c1ccccc1Cl (stereo not drawn)
[1]; at 1.2 µM
  growth inhibition: 6%
[1]; at 3.7 µM
  growth inhibition: 23%
[1]; at 11.0 µM
  growth inhibition: 83% (active)
[1]; at 33.0 µM
  growth inhibition: 99% (active)
[1]; at 100.0 µM
  growth inhibition: 99% (active)
[2]; at 1.2 µM
  growth inhibition: -4%
[2]; at 3.7 µM
  growth inhibition: 7%
[2]; at 11.0 µM
  growth inhibition: 46%
[2]; at 33.0 µM
  growth inhibition: 99% (active)
[2]; at 100.0 µM
  growth inhibition: 99% (active)
[3]; at 1.2 µM
  growth inhibition: 24%
[3]; at 3.7 µM
  growth inhibition: 62%
[3]; at 11.0 µM
  growth inhibition: 96% (active)
[3]; at 33.0 µM
  growth inhibition: 99% (active)
[3]; at 100.0 µM
  growth inhibition: 99% (active)
[4]; at 1.2 µM
  growth inhibition: 0%
[4]; at 3.7 µM
  growth inhibition: 14%
[4]; at 11.0 µM
  growth inhibition: 61%
[4]; at 33.0 µM
  growth inhibition: 99% (active)
[4]; at 100.0 µM
  growth inhibition: 99% (active)
[5]; at 1.2 µM
  growth inhibition: 5%
[5]; at 3.7 µM
  growth inhibition: 17%
[5]; [17]
  growth inhibition: 23%
[5]; at 11.0 µM
  growth inhibition: 68%
[5]; at 33.0 µM
  growth inhibition: 99% (active)
[5]; [18]
  growth inhibition: 99% (active)
[5]; at 50.0 µM
  growth inhibition: 99.7% (active)
[5]; at 100.0 µM
  growth inhibition: 99% (active)
[6]; at 1.2 µM
  growth inhibition: 0%
[6]; at 3.7 µM
  growth inhibition: 12%
[6]; [17]
  growth inhibition: 30%
[6]; at 11.0 µM
  growth inhibition: 47%
[6]; at 33.0 µM
  growth inhibition: 99% (active)
[6]; [18]
  growth inhibition: 100% (active)
[6]; at 50.0 µM
  growth inhibition: 99.8% (active)
[6]; at 100.0 µM
  growth inhibition: 99% (active)
[7]; at 1.2 µM
  growth inhibition: 0%
[7]; at 3.7 µM
  growth inhibition: 10%
[7]; at 11.0 µM
  growth inhibition: 47%
[7]; at 33.0 µM
  growth inhibition: 98% (active)
[7]; at 100.0 µM
  growth inhibition: 99% (active)
[8]; [17]
  growth inhibition: 46%
[8]; [18]
  growth inhibition: 99% (active)
[8]; at 50.0 µM
  growth inhibition: 99.8% (active)
[9]; at 1.2 µM
  growth inhibition: -2%
[9]; at 3.7 µM
  growth inhibition: 3%
[9]; at 11.0 µM
  growth inhibition: 47%
[9]; at 33.0 µM
  growth inhibition: 99% (active)
[9]; at 100.0 µM
  growth inhibition: 99% (active)
[10]; [17]
  growth inhibition: 13%
[10]; [18]
  growth inhibition: 99% (active)
[10]; at 50.0 µM
  growth inhibition: 99.4% (active)
[11]; at 1.2 µM
  growth inhibition: -1%
[11]; at 3.7 µM
  growth inhibition: 7%
[11]; [17]
  growth inhibition: 22%
[11]; at 11.0 µM
  growth inhibition: 47%
[11]; at 33.0 µM
  growth inhibition: 98% (active)
[11]; [18]
  growth inhibition: 99% (active)
[11]; at 50.0 µM
  growth inhibition: 99.8% (active)
[11]; at 100.0 µM
  growth inhibition: 99% (active)
[12]; at 1.2 µM
  growth inhibition: -2%
[12]; at 3.7 µM
  growth inhibition: 22%
[12]; at 11.0 µM
  growth inhibition: 93% (active)
[12]; at 33.0 µM
  growth inhibition: 99% (active)
[12]; at 100.0 µM
  growth inhibition: 99% (active)
[13]; at 1.2 µM
  growth inhibition: 9%
[13]; at 3.7 µM
  growth inhibition: 23%
[13]; at 11.0 µM
  growth inhibition: 92% (active)
[13]; at 33.0 µM
  growth inhibition: 99% (active)
[13]; at 100.0 µM
  growth inhibition: 99% (active)
[14]; at 1.2 µM
  growth inhibition: 10%
[14]; at 3.7 µM
  growth inhibition: 34%
[14]; at 11.0 µM
  growth inhibition: 94% (active)
[14]; at 33.0 µM
  growth inhibition: 99% (active)
[14]; at 100.0 µM
  growth inhibition: 99% (active)
[15]; [17]
  growth inhibition: 39%
[15]; [18]
  growth inhibition: 99% (active)
[15]; at 50.0 µM
  growth inhibition: 99.5% (active)
[16]; at 1.2 µM
  growth inhibition: 10%
[16]; at 3.7 µM
  growth inhibition: 29%
[16]; at 11.0 µM
  growth inhibition: 89% (active)
[16]; at 33.0 µM
  growth inhibition: 99% (active)
[16]; at 100.0 µM
  growth inhibition: 99% (active)
